Screening data from PubChem BioAssay.
An excerpt weighted towards active compounds, which were near 19% of everything screened.
MARV entry inh – qHTS for inhibitors of binding or entry into cells for Marburg Virus | actives 1.8% (n = 300,000) | Marburg virus pseudotyped entry inhibition, cell reporter | Potency, µM (doses to about 37.8 µM), most hits filed as inhibitors; calls by dose curve; tested in HEK293 cells
Pf growth 96h – Primary qHTS for delayed death inhibitors of the malarial parasite plastid, 96 hour incubation | P. falciparum luciferase reporter growth, 96 h | actives 6.9% (n = 320,000) | Potency, µM (highest dose often 28.7 µM), usual class: inhibitors
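Plates of compound plus infected erythrocytes (2% hematocrit, 0.05% parasitemia final) incubate 96 hours, 37 C, 5% CO2. Detection reagent added; reduced luminescence from the parasites' luciferase reporter flags inhibition.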
Pf growth 48h – Primary qHTS for delayed death inhibitors of the malarial parasite plastid, 48 hour incubation; actives 5.9% (n = 310,000); Potency, µM (doses to about 28.7 µM), hits mostly inhibitors; P. falciparum luciferase growth in erythrocytes, 48 h; AID 504832, 2011
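Erythrocytes infected with P. falciparum carrying an integrated firefly luciferase reporter (2% hematocrit, 0.1% parasitemia final) were exposed to compounds in RPMI 1640 with 0.5% Albumax at 37 C, 5% CO2. Growth inhibition was scored as reduced luminescence.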
CHX counter – Cycloheximide Counterscreen for Small Molecule Inhibitors of Shiga Toxin; actives 12% (n = 300,000); max response, %; AID 2314, 2010; cell reporter, cycloheximide protein synthesis inhibition counterscreen; in the data active = max response mostly above about 13%, no sharp cut-off; inactive = mostly below about 14%; note: read at 38.3 µM for the half of the compounds with a filed dose
Lassa entry inh – qHTS for Inhibitors of binding or entry into cells for Lassa Virus; actives 1.2% (n = 300,000); Potency, µM (titrated, usually from 37.9 µM), hits mostly inhibitors; Lassa virus pseudotype entry inhibition, cell reporter; calls by dose curve; tested in HEK293 cells; note: nearly all actives have a fitted effect of over 50% in size
Shiga toxin inh – A qHTS for Small Molecule Inhibitors of Shiga Toxin | inhibition, % at 38.7 µM | actives 9.2% (n = 290,000) | Vero cells, Shiga toxin protein synthesis inhibition reporter; in the data active = inhibition mostly above about 28%, no sharp cut-off; inactive = mostly below about 43%
Hits are given with their value. Unless noted, calls come from the whole dose curve; as a rule, active = well fitted inhibition curve with a large enough effect; inconclusive = small, poorly fitted or top-dose-only effect, or another doubt; inactive = no such curve, though single readings can be large or run the other way.

For CC(=O)Nc1ccc(NC(=O)CC(c2ccccc2)c2ccccc2)cc1 the results were MARV entry inh inactive, Pf growth 96h inactive, Pf growth 48h 11.7µM, CHX counter inactive, Lassa entry inh inactive and Shiga toxin inh inactive.
Screening O=C(CSc1nc2ccccc2c(=O)n1CC1CCCO1)Nc1ccccc1 (stereo not drawn) returned MARV entry inh inactive, Pf growth 96h inconclusive, Pf growth 48h inactive, CHX counter inactive, Lassa entry inh inactive and Shiga toxin inh inactive.
For O=[N+]([O-])c1ccccc1-c1cc(-c2cc(Cl)ccc2O)n[nH]1 the results were MARV entry inh inactive, Pf growth 96h inactive, Pf growth 48h inconclusive, CHX counter 21.8, Lassa entry inh inconclusive and Shiga toxin inh inactive.
Screening CCCCN(C(=O)NC(=O)Nc1ccccc1OC)S(C)(=O)=O returned MARV entry inh inactive, Pf growth 96h inconclusive, Pf growth 48h inactive, CHX counter inactive, Lassa entry inh inactive and Shiga toxin inh inactive.
Screening O=C(COC(=O)c1cc[n+]([O-])cc1)Nc1ccc(SC(F)F)cc1 returned MARV entry inh inactive, Pf growth 96h inactive, Pf growth 48h inactive, CHX counter inactive, Lassa entry inh inactive and Shiga toxin inh inactive.
Screening O=C(Nc1nc2ccc(F)cc2s1)C1CCCO1 (stereo not drawn) returned MARV entry inh inactive, Pf growth 96h inactive, Pf growth 48h inactive, CHX counter 26, Lassa entry inh inconclusive and Shiga toxin inh 94.
Screening CCCC[n+]1c(C)sc2ccc(C)cc21 returned Pf growth 96h 4.7µM, Pf growth 48h inactive, CHX counter inactive and Shiga toxin inh inactive.
For O=c1[nH]c(CN2CCN(c3ccccc3O)CC2)nc2scc(-c3ccccc3Cl)c12 the results were Pf growth 96h 9.3µM, Pf growth 48h 5.2µM, CHX counter inactive and Shiga toxin inh inactive.
Screening CCc1ccc(NC(=O)CSc2nc(NS(=O)(=O)c3ccccc3)cc(=O)[nH]2)cc1 returned MARV entry inh 3.2µM, Pf growth 96h 4.1µM, Pf growth 48h inconclusive, CHX counter inactive, Lassa entry inh inconclusive and Shiga toxin inh inactive.
For C[C@@H](O)[C@H]1O[C@]2(C)CCC[C@H]1O2 the results were Pf growth 96h inactive and Pf growth 48h inactive.
COCCCN1CC(=O)N2C(c3ccccc3)c3[nH]c4ccccc4c3C[C@H]2C1=O (stereo partly drawn) was read as MARV entry inh inconclusive, Pf growth 96h inconclusive, CHX counter inactive, Lassa entry inh inconclusive and Shiga toxin inh inactive.
For COc1ccc(C(CNC(=O)CNC(=O)c2ccccc2Cl)N2CCCC2)cc1 (stereo not drawn) the results were MARV entry inh inactive, Pf growth 96h inconclusive, Pf growth 48h inconclusive and Lassa entry inh inactive.
`O=Nc1c(O)n(Cc2ccc(Cl)cc2)c2ccccc12` gave MARV entry inh inconclusive, Pf growth 96h inconclusive, Pf growth 48h 13µM, CHX counter inactive, Lassa entry inh inactive and Shiga toxin inh inactive.
Screening COc1ccc2c3c(cccc13)OC2=O returned MARV entry inh inactive, Pf growth 96h inactive, Pf growth 48h inactive, CHX counter inactive, Lassa entry inh inactive and Shiga toxin inh inactive.
For Cc1cc(-c2nn(-c3ccccc3F)cc2CN2CCCC(O)C2)c(C)s1 (stereo not drawn) the results were Pf growth 96h inconclusive, Pf growth 48h inconclusive, CHX counter inactive and Shiga toxin inh inactive.
Screening Cc1cccc(CSC(Nc2ccc(F)cc2)=C(C#N)C#N)c1 returned MARV entry inh 2.9µM, Pf growth 96h inconclusive, Pf growth 48h inconclusive, CHX counter inactive, Lassa entry inh inconclusive and Shiga toxin inh inactive.
`Nc1ncnc2c1ncn2CCOc1ccccc1` gave MARV entry inh inactive, Pf growth 96h inactive, Pf growth 48h inactive, CHX counter inactive, Lassa entry inh inactive and Shiga toxin inh inactive.
`COc1ccc(C(=O)NNC(=O)C2CC=CCC2)cc1` (stereo not drawn) gave MARV entry inh inactive, Pf growth 96h 2.3µM, Pf growth 48h inactive, CHX counter 25, Lassa entry inh inconclusive and Shiga toxin inh 43.
Screening Cc1c(-c2cccc(Cl)c2)nc2ccccc2c1C(=O)NC1CC1 returned Pf growth 96h 10µM, Pf growth 48h inactive, CHX counter inactive and Shiga toxin inh inactive.
Screening Cc1ccccc1C(=O)NC(NC(=S)Nc1ccc(S(N)(=O)=O)cc1)C(Cl)(Cl)Cl (stereo not drawn) returned MARV entry inh inconclusive, Pf growth 96h inconclusive, Pf growth 48h inconclusive, CHX counter inactive, Lassa entry inh inactive and Shiga toxin inh inactive.
Cc1ccc(NC(=O)c2ccccc2F)nc1 was read as MARV entry inh inactive, Pf growth 48h inactive, CHX counter 43, Lassa entry inh inconclusive and Shiga toxin inh 66.
Screening O=C1CCCN1c1ncc(S(=O)(=O)c2ccc([N+](=O)[O-])cc2)s1 returned MARV entry inh inactive, Pf growth 96h 4.15µM, Pf growth 48h inconclusive, CHX counter inactive, Lassa entry inh inactive and Shiga toxin inh inactive.
CCCOc1ccc(C2C3=C(Nc4nc(N)[nH]c(=O)c42)c2ccccc2C3=O)cc1 (stereo not drawn) was read as Pf growth 96h inconclusive, Pf growth 48h inconclusive, CHX counter inactive and Shiga toxin inh inactive.
`OC(CNC1CCCc2ccccc21)COc1c(Cl)cccc1Cl` (stereo not drawn) gave MARV entry inh inconclusive, Pf growth 96h 3.3µM, Pf growth 48h 1.9µM, CHX counter inactive, Lassa entry inh inconclusive and Shiga toxin inh inactive.
Cc1ccc(SCc2c(C(=O)N/N=C/c3ccncc3)nnn2-c2nonc2N)cc1 was read as Pf growth 96h inactive, Pf growth 48h inactive, CHX counter inactive and Shiga toxin inh inactive.
Cn1ccc(NC(=O)c2ccc(Cl)cc2)n1 was read as Pf growth 96h inactive and Pf growth 48h inactive.
For COC(=O)C1=CN(Cc2cccs2)C=C(C(=O)OC)C1c1ccc(OC)cc1OC the results were MARV entry inh inconclusive, Pf growth 96h inactive, Pf growth 48h inconclusive, CHX counter inactive, Lassa entry inh inconclusive and Shiga toxin inh inactive.
For Nc1cc(=O)nc(SCC(=O)Nc2ccccc2)n1-c1ccccc1 the results were MARV entry inh inactive, Pf growth 96h 1.9µM, Pf growth 48h inactive, CHX counter inactive, Lassa entry inh inactive and Shiga toxin inh inactive.
Screening O=C(NC1CCCCCC1)C1CCN(C(=O)Cc2ccccc2)CC1 returned MARV entry inh inactive, Pf growth 96h inconclusive, Pf growth 48h inactive, CHX counter inactive, Lassa entry inh inactive and Shiga toxin inh inactive.
CCCCCCNC(=O)CC(c1ccccc1)c1cc(Br)ccc1O (stereo not drawn) was read as MARV entry inh inconclusive, Pf growth 96h inconclusive, Pf growth 48h 11.7µM, CHX counter inactive, Lassa entry inh inconclusive and Shiga toxin inh inactive.
For COc1ccc(/C=C/C(=O)OCn2c(SC)nnc(C)c2=O)cc1OC the results were Pf growth 96h inactive, Pf growth 48h inactive, CHX counter inactive and Shiga toxin inh inactive.
Screening CCOC(=O)c1ccc(NC(=O)c2nc[nH]c2C(=O)NCCCCNC(=O)c2[nH]cnc2C(=O)Nc2ccc(C(=O)OCC)cc2)cc1 returned Pf growth 96h 1.5µM and Pf growth 48h inconclusive.
S=C(Nc1ccc(-c2nc3ccccc3[nH]2)cc1)Nc1cccnc1 was read as MARV entry inh inconclusive, Pf growth 96h inactive, Pf growth 48h inconclusive, CHX counter 61 and Shiga toxin inh 66.
